Assay results from PubChem BioAssay (NCI).
Compounds without any hit were thinned out: in the full panel of roughly 83,000, 20% have a hit.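 Assay: single dose, 48 h. Readout: percent growth (0 = no net growth; negative = cell death). Active: <10.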 A number with no mark means an inactive call. The source made the active and inactive calls.

Legend:
Test in all cases: NCI-60 one-dose screen, 48 h (100 = growth as untreated, 0 = no growth, -100 = all killed)
Conditions in all cases: 10 µM unless noted
[1] = tested on: NCI-H23 lung
[2] = tested on: NCI-H226 lung
[3] = tested on: NCI-H322M lung
[4] = tested on: HOP-62 NSCLC
[5] = tested on: NCI-H460 lung
[6] = tested on: HOP-92 NSCLC
[7] = tested on: NCI-H522 lung
[8] = tested on: A549/ATCC NSCLC
[9] = tested on: 786-0 renal
[10] = tested on: COLO 205 colon
[11] = tested on: DU-145 prostate
[12] = tested on: K-562 leukemia
[13] = tested on: MALME-3M melanoma
[14] = tested on: MDA-MB-231 breast
[15] = tested on: SF-268 CNS
[16] = tested on: SF-295 CNS
[17] = tested on: SF-539 CNS
[18] = tested on: M14 melanoma
[19] = tested on: UACC-257 melanoma
[20] = tested on: RXF 393 renal

Structure (SMILES) | growth [1] | growth [2] | growth [3] [%] | growth [4] | growth [5] | growth [6] | growth [7] | growth [8] | growth [9] | growth [10] | growth [11] | growth [12] | growth [13] | growth [14] | growth [15] | growth [16] | growth [17] | growth [18] | growth [19] | growth [20]
COC(=O)C1CCC(NC(=O)c2csc([C@@H](C[C@H](C(C)C)N(C)C(=O)[C@@H](NC(=O)[C@H]3CCCCN3C)C(C)C)OC(C)=O)n2)CC1 (stereo partly specified) | 32% | 17% | 47.8 | 7.46% (active) | 6.14% (active) | 32.2% | -25% (active) | 15.9% | 13% | -71.1% (active) | 9.8% (active) | 10% | 57.8% | 12.1% | 22.6% | 2.5% (active) | -10.1% (active) | 1.47% (active) |  | 
CC(C)(N)Cc1ccccc1 | 113% | 107% | 105 | 118% | 111% | 87.8% | 90.9% | 103% | 91.3% | 116% | 115% | 92.8% | 112% | 119% | 113% | 98.1% | 107% |  | 101% | 
CC(=O)/C=C/c1ccc2c(c1)OCO2 | 95.4% | 95.2% | 104 | 102% | 107% | 89% | 84.7% | 95.2% | 99% | 107% | 104% | 106% | 92% | 95.1% | 106% | 94.1% | 102% | 100% | 91.7% | 
Nc1nc([Se])c2ncn(C3OC(CO)C(O)C3O)c2n1 (stereo unspecified) | 51% | 78.5% | 84.3 | 12.3% | 27.4% | 43% | 71.6% | 102% | 29.4% | 124% | 39.9% | 21.7% | 69.3% | 22% | 87% | 42.6% | 81% | 40.6% | 83.8% | 
O[C@H](CN1CC1)[C@@H](O)CN1CC1 | 65.8% | 79.7% | 103 | 61.8% | 15.5% | 87% | 93.9% | 66.3% | 43.2% | 76.7% | 39.5% | 65.9% |  | 109% | 45.5% | 19.6% | 24.6% | 48.9% | 86.3% | 77.2%
Nc1ccc(OCCNS(=O)(=O)c2cccc(S(=O)(=O)F)c2)c(Cl)c1 | 95.5% | 96.5% | 87.5 | 90% | 102% | 87.5% | 74.6% | 84.8% | 88.8% | 110% |  | 95.1% | 86.2% | 100% | 102% | 89.2% | 93.5% |  | 75.4% | 
N#CC1C(C#N)C2CCC1C1C2N1c1ccccc1 (stereo unspecified) | 117% | 101% | 92.3 | 97.4% | 108% | 74.5% | 108% | 126% | 107% | 103% | 118% |  | 85.7% | 110% | 104% | 103% | 104% | 101% | 117% | 103%
COC(=O)CCC1=C(C)c2cc3[n-]c(cc4nc(cc5[n-]c(cc1n2)c(CCC(=O)OC)c5C)C=C4C)cc3C.[Cd+2] | 19.1% | 19.8% | 95.5 | 65.7% | -27.3% (active) | 3.42% (active) | -70.1% (active) | 56.1% | 75.2% | 22.4% | 9.35% (active) |  | 20.5% | 34.9% | 11.6% | 61.9% | 62.2% | 57.9% | 78.7% | 65.7%
COc1cc(/C=N/C2=C(C#N)C(c3ccco3)c3c(c4cc(C)ccc4oc3=O)O2)cc(OC)c1OC (stereo unspecified) | 95.1% | 86.3% | 100 | 87.3% | 103% | 59.4% | 40.3% | 99.5% | 92.5% | 118% | 107% |  | 97.2% | 95.6% | 95.2% | 92.2% | 90.8% | 93.4% | 94.2% | 
Cc1cc(N(CCCl)CCCl)ccc1C=Nc1cccnc1 | 56.6% | -45.2% (active) | 108 | 60.4% | 26.5% | 44.8% | 87.3% | 67.9% | 63% | 76.7% |  | 63.1% | 62% | 98.4% | 80.4% | 36.7% | 53.5% | 79.5% | 61.8% | 59.7%
O=C(N/N=C\c1ccc(N(CCCl)CCCl)cc1)c1cccc([N+](=O)[O-])c1 | 87.7% | 46.6% | 121 | -2.12% (active) | 69.1% | 92.4% | 107% | 90.4% | 96.7% | 102% | 85.9% |  | 100% | 89.2% | 76.7% | 88.4% | 81% | 110% | 92.7% | 98.5%
CC(=O)OC[C@]1(C)C=C2C(=O)[C@](C)(O)C3(CC3)C(C)=C2[C@H]1OC(=O)N(C)CCN(C)C(=O)OC(C)(C)C | -17.8% (active) | 24.7% | 12.4 | -19.9% (active) | 0.38% (active) | -13.4% (active) | -47% (active) | 4.55% (active) | 0.73% (active) | -66.8% (active) | 3.6% (active) |  | -44% (active) | 4.31% (active) | 7.08% (active) | 6.27% (active) | -37.1% (active) |  | 33.7% | -68.2% (active)
CC(C)=CCC/C(C)=C/C=N\N=C(/N)N[N+](=O)[O-] | 97.6% | 99.3% | 95.9 | 87.2% | 110% | 89.8% | 47.7% | 97.4% | 80.4% | 103% | 102% | 95.9% | 93.5% |  | 93% | 101% | 89.2% | 102% | 107% | 122%
Clc1cccc(NCOOC2(OOCNc3cccc(Cl)c3)CCCCC2)c1 | 43.6% | 94.7% | 73.7 | 49.5% | 77.2% | -46.3% (active) |  | 3.1% (active) | 10.8% | 96.6% | 73.3% | -41% (active) | 74.5% | 81.7% | 73.1% | 74.8% | 16.4% |  | 87.7% | 108%
CCOC(=O)CCC(NC(=O)C(Cc1ccc(N(CCCl)CCCl)cc1)NC=O)C(=O)OCC (stereo unspecified) | 1.98% (active) | 57.5% | 88 | 113% | 8.71% (active) | -2.74% (active) | -67.6% (active) | 61.8% | -40.8% (active) | 111% | 36.3% | 35.6% | -80.2% (active) |  |  | 21.5% | -61.7% (active) | -62.9% (active) | -9.97% (active) | -75.9% (active)
COc1ccc(/C=C\c2cc(OC)c(OC)c(OC)c2)cc1NC(=O)/C=C/c1ccc(OC)c(OC)c1 | 0.102% (active) | 35.9% | 68.2 | 39.5% | 22% | 115% | 11.1% | 41.7% | 35.7% | -4.78% (active) | 15.9% |  | 51.7% | 58.6% | 41.7% | 5.37% (active) | 2.69% (active) | 23.4% | 73.9% | -15.1% (active)
